The values that follow come from PMC7862700, “An all-to-all approach to the identification of sequence-specific readers for epigenetic DNA modifications on cytosine”.

Common to all, as to experiment: DAPPL (digital affinity profiling via proximity ligation, sequencing); 10 mM Tris-HCl pH 7.5, 50 mM NaCl, 1 mM DTT, 4% glycerol, room temperature, 30 min; GST-TFs on glutathione beads, 16-mer random dsDNA library, 0.1% formaldehyde crosslink after washing; high values mean tight binding
Experiment [1] addresses T1, ELK1 (Homo sapiens, UniProt P19419 1-428).
T1 sequence: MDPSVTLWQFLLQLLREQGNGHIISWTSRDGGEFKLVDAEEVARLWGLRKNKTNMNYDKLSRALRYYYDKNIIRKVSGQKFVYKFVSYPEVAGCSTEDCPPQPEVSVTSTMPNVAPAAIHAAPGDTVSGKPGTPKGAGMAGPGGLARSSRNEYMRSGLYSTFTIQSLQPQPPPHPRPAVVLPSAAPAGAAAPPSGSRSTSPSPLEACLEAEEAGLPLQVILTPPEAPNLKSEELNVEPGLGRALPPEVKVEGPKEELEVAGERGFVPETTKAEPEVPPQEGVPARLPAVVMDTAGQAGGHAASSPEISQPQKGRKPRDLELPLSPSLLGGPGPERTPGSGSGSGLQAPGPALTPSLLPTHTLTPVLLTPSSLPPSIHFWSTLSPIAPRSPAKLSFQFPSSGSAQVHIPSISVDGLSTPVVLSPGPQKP
To be noted: protein: recombinant; tags: N-terminal GST; dsDNA, one strand shown. In a few lines: (§1)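 A tag-only sample was pooled with DNA-barcoded human transcription factors that had been expressed in yeast as GST fusions and captured on glutathione beads. The pools were incubated for 30 min at room temperature with 200 nmole of a random double-stranded 16-mer DNA library in Tris/NaCl/DTT/glycerol buffer, then washed, crosslinked with 0.1% formaldehyde, proximity-ligated (BsaI/T4 ligase, 1 h, 37 °C), PCR-amplified and sequenced on an Illumina NextSeq500. Binding signal is each hexamer's read frequency for a factor divided by its frequency for the tag-only sample.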

Experiment [2] addresses T2, ERG (Homo sapiens, UniProt P11308 1-479).
T2 sequence: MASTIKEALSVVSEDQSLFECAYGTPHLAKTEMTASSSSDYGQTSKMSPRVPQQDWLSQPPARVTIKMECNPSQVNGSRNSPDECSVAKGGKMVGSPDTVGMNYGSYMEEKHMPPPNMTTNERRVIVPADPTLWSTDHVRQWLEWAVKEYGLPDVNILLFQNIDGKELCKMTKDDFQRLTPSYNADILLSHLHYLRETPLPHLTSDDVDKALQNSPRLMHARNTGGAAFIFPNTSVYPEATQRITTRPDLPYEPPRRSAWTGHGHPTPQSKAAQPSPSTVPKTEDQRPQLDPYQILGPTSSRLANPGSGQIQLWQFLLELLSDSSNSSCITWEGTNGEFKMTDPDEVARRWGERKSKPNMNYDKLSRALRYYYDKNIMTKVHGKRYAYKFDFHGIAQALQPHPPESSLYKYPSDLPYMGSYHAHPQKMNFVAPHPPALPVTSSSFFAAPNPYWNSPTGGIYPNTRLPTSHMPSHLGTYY
As to conditions: protein: recombinant; tags: N-terminal GST; dsDNA, one strand shown. The essentials:
as §1

For experiment [3], the target named is ELF1 (Homo sapiens, UniProt P32519 1-619). To be noted: protein: recombinant; tags: N-terminal GST; dsDNA, one strand shown. In a few lines:
as §1

Experiment [4] has as its target T3, EHF (Homo sapiens, UniProt Q9NZC4 1-300).
T3 sequence: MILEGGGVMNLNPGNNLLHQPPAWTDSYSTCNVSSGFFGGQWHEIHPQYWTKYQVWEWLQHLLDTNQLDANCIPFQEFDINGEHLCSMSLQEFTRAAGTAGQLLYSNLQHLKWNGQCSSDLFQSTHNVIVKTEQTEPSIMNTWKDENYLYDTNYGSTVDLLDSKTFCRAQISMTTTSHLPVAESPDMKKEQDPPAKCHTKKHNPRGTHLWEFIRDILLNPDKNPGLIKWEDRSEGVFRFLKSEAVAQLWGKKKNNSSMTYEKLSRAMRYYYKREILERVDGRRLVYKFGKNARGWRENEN
As to conditions: protein: recombinant; tags: N-terminal GST; dsDNA, one strand shown. The essentials:
as §1

The target of experiment [5] is SPI1 (Homo sapiens, UniProt P17947 1-270). As to conditions: protein: recombinant; tags: N-terminal GST; dsDNA, one strand shown. The essentials: as §1
The target in experiment [6] is SPIB (Homo sapiens, UniProt Q01892 1-262). To be noted: protein: recombinant; tags: N-terminal GST; dsDNA, one strand shown. The essentials: as §1
For experiment [7], the target named is T4, ELK3 (Homo sapiens, UniProt P41970 1-407).
T4 sequence: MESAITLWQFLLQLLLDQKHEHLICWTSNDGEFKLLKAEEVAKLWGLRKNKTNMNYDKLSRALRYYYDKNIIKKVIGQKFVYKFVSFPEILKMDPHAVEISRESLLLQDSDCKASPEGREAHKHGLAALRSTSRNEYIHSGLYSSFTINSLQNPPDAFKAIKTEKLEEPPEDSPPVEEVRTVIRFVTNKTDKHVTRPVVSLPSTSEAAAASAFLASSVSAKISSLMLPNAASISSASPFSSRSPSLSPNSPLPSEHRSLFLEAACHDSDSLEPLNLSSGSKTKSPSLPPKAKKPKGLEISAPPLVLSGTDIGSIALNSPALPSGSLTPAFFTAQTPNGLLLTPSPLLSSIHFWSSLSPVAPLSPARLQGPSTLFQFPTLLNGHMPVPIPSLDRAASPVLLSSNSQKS
As to conditions: protein: recombinant; tags: N-terminal GST; dsDNA, one strand shown. In a few lines:
as §1

For experiment [8], the target named is HSF1 (Homo sapiens, UniProt Q00613 1-529). As to conditions: protein: recombinant; tags: N-terminal GST; chain copies: 3; dsDNA, one strand shown. The essentials: as §1
In experiment [9] the target is T5, SPIC (Homo sapiens, UniProt Q8N5J4 1-248).
T5 sequence: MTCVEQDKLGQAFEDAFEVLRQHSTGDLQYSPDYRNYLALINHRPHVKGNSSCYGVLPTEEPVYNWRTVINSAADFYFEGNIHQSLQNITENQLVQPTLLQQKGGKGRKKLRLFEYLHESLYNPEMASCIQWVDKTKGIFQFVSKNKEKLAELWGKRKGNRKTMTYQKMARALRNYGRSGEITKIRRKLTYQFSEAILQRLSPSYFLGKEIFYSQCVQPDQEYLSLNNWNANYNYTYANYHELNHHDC
To be noted: protein: recombinant; tags: N-terminal GST; dsDNA, one strand shown. The essentials: as §1

For experiment [10], the target named is T6, ELK4 (Homo sapiens, UniProt P28324-2 1-405).
T6 sequence: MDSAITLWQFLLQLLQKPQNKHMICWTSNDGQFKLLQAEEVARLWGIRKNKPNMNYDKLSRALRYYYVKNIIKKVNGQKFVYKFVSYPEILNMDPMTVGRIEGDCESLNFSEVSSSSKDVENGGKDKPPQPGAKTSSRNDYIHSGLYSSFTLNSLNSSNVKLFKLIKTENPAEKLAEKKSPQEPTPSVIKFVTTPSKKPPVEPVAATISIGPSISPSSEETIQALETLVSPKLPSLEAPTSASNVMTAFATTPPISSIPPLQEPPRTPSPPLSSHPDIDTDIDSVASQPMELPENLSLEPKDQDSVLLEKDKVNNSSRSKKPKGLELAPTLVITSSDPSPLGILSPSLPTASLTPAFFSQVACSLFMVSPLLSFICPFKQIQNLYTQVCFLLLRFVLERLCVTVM
As to conditions: protein: recombinant; tags: N-terminal GST; dsDNA, one strand shown. In a few lines:
as §1

Experiment [11] has as its target T7, ETV2 (Homo sapiens, UniProt O00321 1-342).
T7 sequence: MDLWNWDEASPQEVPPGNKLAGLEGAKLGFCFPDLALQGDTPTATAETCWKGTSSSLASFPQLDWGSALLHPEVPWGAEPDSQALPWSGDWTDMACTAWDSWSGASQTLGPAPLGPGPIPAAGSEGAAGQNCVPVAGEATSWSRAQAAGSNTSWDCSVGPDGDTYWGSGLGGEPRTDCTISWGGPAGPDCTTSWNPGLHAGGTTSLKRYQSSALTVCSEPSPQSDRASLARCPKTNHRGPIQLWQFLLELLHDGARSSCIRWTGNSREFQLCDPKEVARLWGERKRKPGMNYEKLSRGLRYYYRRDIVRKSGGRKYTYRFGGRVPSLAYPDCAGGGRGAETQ
To be noted: protein: recombinant; tags: N-terminal GST; dsDNA, one strand shown. The essentials:
as §1

Experiment [12] addresses T8, ELF3 (Homo sapiens, UniProt P78545 1-371).
T8 sequence: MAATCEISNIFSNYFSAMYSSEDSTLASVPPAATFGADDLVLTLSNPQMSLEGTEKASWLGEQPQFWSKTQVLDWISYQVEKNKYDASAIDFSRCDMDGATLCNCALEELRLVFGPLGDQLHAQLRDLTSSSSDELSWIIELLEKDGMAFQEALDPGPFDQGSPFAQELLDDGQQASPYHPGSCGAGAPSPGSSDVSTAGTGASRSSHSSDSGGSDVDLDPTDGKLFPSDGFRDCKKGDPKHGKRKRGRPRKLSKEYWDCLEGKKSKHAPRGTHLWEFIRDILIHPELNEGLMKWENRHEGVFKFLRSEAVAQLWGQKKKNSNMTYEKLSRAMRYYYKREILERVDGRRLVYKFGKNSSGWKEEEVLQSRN
As to conditions: protein: recombinant; tags: N-terminal GST; dsDNA, one strand shown. In a few lines: as §1

The target of experiment [13] is ETV1 (Homo sapiens, UniProt P50549 1-477). As to conditions: protein: recombinant; tags: N-terminal GST; dsDNA, one strand shown. In a few lines: as §1
The target of experiment [14] is T9, ERF (Homo sapiens, UniProt P50548 1-548).
T9 sequence: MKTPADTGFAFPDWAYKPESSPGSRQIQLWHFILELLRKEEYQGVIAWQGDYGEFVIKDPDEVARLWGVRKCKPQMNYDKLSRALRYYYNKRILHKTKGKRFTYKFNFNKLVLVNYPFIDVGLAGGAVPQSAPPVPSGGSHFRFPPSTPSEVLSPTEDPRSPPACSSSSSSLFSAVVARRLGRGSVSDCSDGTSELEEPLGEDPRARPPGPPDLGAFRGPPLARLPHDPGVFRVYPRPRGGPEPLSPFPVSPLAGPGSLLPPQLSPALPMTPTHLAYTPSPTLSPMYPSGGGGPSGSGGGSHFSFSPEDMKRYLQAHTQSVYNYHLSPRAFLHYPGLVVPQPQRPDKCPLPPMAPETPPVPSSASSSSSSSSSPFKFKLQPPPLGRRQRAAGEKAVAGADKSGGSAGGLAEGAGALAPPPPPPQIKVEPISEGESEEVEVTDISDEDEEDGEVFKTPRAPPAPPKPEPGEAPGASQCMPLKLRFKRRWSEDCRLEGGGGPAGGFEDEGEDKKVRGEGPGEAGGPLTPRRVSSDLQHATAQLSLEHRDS
To be noted: protein: recombinant; tags: N-terminal GST; dsDNA, one strand shown. The essentials: as §1

Experiment [15] addresses T10, ETS2 (Homo sapiens, UniProt P15036 1-469).
T10 sequence: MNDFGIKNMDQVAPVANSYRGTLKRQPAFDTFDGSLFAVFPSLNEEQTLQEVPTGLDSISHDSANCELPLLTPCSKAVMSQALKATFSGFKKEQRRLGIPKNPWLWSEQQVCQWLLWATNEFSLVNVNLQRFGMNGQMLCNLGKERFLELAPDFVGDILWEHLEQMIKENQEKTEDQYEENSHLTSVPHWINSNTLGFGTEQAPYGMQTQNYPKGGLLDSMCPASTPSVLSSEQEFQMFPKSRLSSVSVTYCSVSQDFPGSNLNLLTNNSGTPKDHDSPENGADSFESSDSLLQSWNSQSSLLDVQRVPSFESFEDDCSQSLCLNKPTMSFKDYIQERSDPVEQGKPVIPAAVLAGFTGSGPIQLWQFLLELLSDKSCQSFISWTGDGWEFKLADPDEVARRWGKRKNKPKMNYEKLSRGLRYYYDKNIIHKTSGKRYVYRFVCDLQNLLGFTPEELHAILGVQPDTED
To be noted: protein: recombinant; tags: N-terminal GST; dsDNA, one strand shown. The essentials:
as §1

Chain of HSF1 (Q00613 whole entry): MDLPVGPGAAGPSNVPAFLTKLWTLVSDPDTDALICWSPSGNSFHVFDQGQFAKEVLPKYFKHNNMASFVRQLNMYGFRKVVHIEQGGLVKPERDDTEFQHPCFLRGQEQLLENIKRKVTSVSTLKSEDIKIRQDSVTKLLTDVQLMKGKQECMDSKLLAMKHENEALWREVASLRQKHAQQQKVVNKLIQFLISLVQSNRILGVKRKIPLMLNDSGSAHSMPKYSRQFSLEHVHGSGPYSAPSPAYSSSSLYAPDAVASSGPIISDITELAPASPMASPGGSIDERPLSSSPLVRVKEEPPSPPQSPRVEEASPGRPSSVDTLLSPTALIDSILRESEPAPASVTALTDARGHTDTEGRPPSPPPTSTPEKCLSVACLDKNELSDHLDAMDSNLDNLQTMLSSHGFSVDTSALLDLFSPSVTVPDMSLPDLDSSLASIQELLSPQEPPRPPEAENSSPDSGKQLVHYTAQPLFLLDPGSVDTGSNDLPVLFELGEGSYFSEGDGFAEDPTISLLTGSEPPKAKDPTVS
Chain of ELF1 (P32519 whole entry): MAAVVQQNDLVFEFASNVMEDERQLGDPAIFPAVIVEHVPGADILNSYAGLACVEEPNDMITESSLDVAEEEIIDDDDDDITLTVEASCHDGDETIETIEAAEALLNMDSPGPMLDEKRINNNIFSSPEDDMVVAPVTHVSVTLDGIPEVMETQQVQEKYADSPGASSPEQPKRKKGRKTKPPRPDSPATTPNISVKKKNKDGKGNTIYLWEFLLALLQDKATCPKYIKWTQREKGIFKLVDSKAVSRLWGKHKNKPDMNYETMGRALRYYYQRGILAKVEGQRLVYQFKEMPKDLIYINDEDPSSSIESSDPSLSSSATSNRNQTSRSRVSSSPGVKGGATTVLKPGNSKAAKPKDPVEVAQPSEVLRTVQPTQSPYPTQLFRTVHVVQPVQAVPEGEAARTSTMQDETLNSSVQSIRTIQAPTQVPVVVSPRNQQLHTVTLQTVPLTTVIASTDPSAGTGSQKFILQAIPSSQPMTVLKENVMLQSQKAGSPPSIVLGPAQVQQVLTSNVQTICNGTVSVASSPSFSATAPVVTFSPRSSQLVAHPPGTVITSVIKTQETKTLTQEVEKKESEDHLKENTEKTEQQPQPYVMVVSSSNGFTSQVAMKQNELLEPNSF
Chain of ETV1 (P50549 whole entry): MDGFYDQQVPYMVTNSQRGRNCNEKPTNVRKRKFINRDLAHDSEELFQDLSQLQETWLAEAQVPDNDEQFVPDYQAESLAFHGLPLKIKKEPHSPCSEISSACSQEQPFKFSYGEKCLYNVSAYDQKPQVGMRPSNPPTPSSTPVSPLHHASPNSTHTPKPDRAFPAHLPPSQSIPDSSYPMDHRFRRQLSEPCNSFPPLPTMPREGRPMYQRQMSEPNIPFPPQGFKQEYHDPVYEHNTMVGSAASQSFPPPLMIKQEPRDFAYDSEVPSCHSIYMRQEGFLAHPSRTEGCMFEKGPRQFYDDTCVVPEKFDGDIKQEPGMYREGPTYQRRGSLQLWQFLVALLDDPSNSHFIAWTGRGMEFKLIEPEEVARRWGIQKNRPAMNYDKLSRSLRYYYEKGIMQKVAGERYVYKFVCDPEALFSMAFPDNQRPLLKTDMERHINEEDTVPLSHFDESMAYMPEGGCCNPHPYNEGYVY
Chain of SPIB (Q01892 whole entry): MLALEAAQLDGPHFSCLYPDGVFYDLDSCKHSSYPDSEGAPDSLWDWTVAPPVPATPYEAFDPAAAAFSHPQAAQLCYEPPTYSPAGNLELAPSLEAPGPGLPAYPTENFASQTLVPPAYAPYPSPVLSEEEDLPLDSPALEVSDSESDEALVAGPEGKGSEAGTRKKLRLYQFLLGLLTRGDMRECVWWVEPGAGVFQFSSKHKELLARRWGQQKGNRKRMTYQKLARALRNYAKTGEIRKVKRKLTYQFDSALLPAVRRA

As to CGCAAA, the binding signal in [1] is 1.01 fold enrichment (6-mer frequency, TF over GST control); in [2], 1.04 fold enrichment (6-mer frequency, TF over GST control); in [3], 1 fold enrichment (6-mer frequency, TF over GST control); in experiment [4], 1.03 fold enrichment (6-mer frequency, TF over GST control); in [5] it was 1.05 fold enrichment (6-mer frequency, TF over GST control); in experiment [6], 1.02 fold enrichment (6-mer frequency, TF over GST control). The binding signal in experiment [7] was 1.08 fold enrichment (6-mer frequency, TF over GST control); in [8] it was 1.01 fold enrichment (6-mer frequency, TF over GST control); in experiment [9], 1.02 fold enrichment (6-mer frequency, TF over GST control); in experiment [10] it was 1.03 fold enrichment (6-mer frequency, TF over GST control); in experiment [11], 1.07 fold enrichment (6-mer frequency, TF over GST control); in experiment [12] it was 1.13 fold enrichment (6-mer frequency, TF over GST control). Also, the binding signal in [13] was 1.11 fold enrichment (6-mer frequency, TF over GST control); in [14], 1.1 fold enrichment (6-mer frequency, TF over GST control); in [15], 1.06 fold enrichment (6-mer frequency, TF over GST control).
As to GATGGA, the binding signal in [8] is 1.1 fold enrichment (6-mer frequency, TF over GST control); in experiment [9], 1.22 fold enrichment (6-mer frequency, TF over GST control); in [10], 1.04 fold enrichment (6-mer frequency, TF over GST control); in [11], 1.02 fold enrichment (6-mer frequency, TF over GST control).
